Results filed as inconclusive are left out. Values without a mark were called inactive. Active and inactive are the calls of the source. Calls follow the shape of the dose curve; as a rule, active = well fitted curve in the direction sought with a large enough effect; inconclusive = small, poorly fitted or top-dose-only effect, or another doubt; inactive = no such curve, though single readings can be large or run the other way.
Experiment: Secondary Assay for Inhibitors of Human Cdc-like kinase 4 (Clk4): HEK-293 Cell Viability Assay;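 also: cytotoxic hits lower the ATP light signal so activity reflects loss of viability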; as to activity change, negative = cytotoxicity: % of control where 0% means no effect
Conditions: HEK-293 viability, ATP luminescence (CellTiter-Glo), 24/48 h; series mostly up to 46.1 µM; activity change, negative = cytotoxicity: at the top concentration
Procedure: NIH Molecular Libraries Probe Production Centers Network [MLPCN] NIH Chemical Genomics Center [NCGC] MLPCN Grant: 1R03MH084827-01 Assay Submitter (PI): Tom Misteli NCGC Assay Overview: Cytotoxicity of the active compounds in the Clk4 screens was assessed using the CellTiter-Glo Luminescent Cell Viability Assay kit (Promega, USA) in the HEK-293 (ATCC) cell line. CellTiter-Glo measures the intracellular ATP present in metabolically active cells using Ultra-Glo as the luciferase to detect ATP levels. In brief, the luciferase in the buffer catalyzes the oxidation of luciferin to oxyluciferin and light which is dependent on ATP. […] Wells treated with various concentrations of cycloheximide (Sigma) and DMSO, and wells with media alone were used as positive and negative controls, respectively. […] [1] http://www.promega.com/tbs/tb288/tb288.pdf
NCGC Assay Protocol Summary: HEK-293 cells were grown in a flask up to 80% confluence. Cells were trypsinized, washed, and resuspended in MEM Eagle + 10% FBS + 1% pen-strep media at a concentration of 120 cells/uL. Five uL/well of cell solution was dispensed into a 1536-well assay plates (Greiner, solid white medium-binding plates) with Aurora Discovery BioRAPTR Flying Reagent Dispenser (FRD; Beckton-Dickenson). Cells were pre-incubated at 37 degree Celsius, 5% CO2 for four hours. Compound and control solutions (23nL) were then transferred to the assay plate using the Kalypsys 1536-pin tool. Assay plates were re- incubated at 37 degree Celsius, 5% CO2. After 24 or 48 hours, five uL of CellTiter Glo detection reagent was added. Luminescence signal was read with Perkin Elmer ViewLux plate reader after 30 min room temperature incubation.
Potency is read from the fitted curve at half-maximal effect.

Row | SMILES | activity change, negative = cytotoxicity [%] | Potency
1 | CCOC(=O)c1ccc(-c2ccc3ncnc(NCc4ncc[nH]4)c3c2)o1 | -9.91 | 
2 | NCCNc1ncnc2ccc(-c3ccc4c(c3)OCO4)cc12 | -23.2 | 
3 | CCOC(=O)c1ccc(-c2ccc3ncnc(NCc4cccs4)c3c2)o1 | -2.15 | 
4 | CN(C)CCNc1ncnc2ccc(-c3ccc4c(c3)OCO4)cc12 | -19.2 | 
5 | Cc1nc(CCNc2ncnc3ccc(-c4ccc5c(c4)OCO5)cc23)cs1 | -12.5 | 
6 | Fc1cccc(CNc2ncnc3ccc(-c4cccc(Cl)c4)cc23)c1 | -12.4 | 
7 | CCOC(=O)c1ccoc1-c1ccc2ncnc(NCc3ncc[nH]3)c2c1 | -11.2 | 
8 | Cn1cncc1CNc1ncnc2ccc(-c3ccc4c(c3)OCO4)cc12 | -1.99 | 
9 | Cc1csc(CNc2ncnc3ccc(-c4ccc5c(c4)OCO5)cc23)c1 | -4.14 | 
10 | Clc1cccc(-c2ccc3ncnc(NCc4cccs4)c3c2)c1 | -15 | 
11 | CCN(CCc1cn(C)cn1)c1ncnc2ccc(-c3ccc4c(c3)OCO4)cc12 | -6.06 | 
12 | CCNC(=O)c1ccc(-c2ccc3ncnc(NCCc4cnc[nH]4)c3c2)o1 | 0.0342 | 
13 | Cc1csc(CNc2ncnc3ccc(-c4ccco4)cc23)c1 | -6.58 | 
14 | c1nc(N2CCNCC2)c2cc(-c3ccc4c(c3)OCO4)ccc2n1 | -12.9 | 
15 | Cc1csc(CNc2ncnc3ccc(-c4ccc(C(=O)O)o4)cc23)n1 | 7.98 | 
16 | Cc1nc(CNc2ncnc3ccc(-c4sc(C)nc4C)cc23)cs1 | -20 | 
17 | Cc1csc(CNc2ncnc3ccc(-c4ccc(C(C)O)o4)cc23)n1 (stereo not given) | 1.29 | 
18 | Cn1ccc2cc(-c3ccc4ncnc(NCc5cccnc5)c4c3)ccc21 | 5.41 | 
19 | CCNC(=O)c1ccc(-c2ccc3ncnc(NCc4ccc(C)o4)c3c2)o1 | -9.43 | 
20 | Cc1nc(CSc2ncnc3ccc(-c4ccc5c(c4)OCO5)cc23)cs1 | 1.36 | 

Row | SMILES | activity change, negative = cytotoxicity [%] | Potency
21 | Cc1csc(CNc2ncnc3cc(-c4ccc5c(c4)OCO5)ccc23)n1 | 0.525 | 
22 | c1cncc(CNc2ncnc3ccc(-c4cccnc4)cc23)c1 | 8.34 | 
23 | c1nc(NCC2CCCC2)c2cc(-c3ccc4c(c3)OCO4)ccc2n1 | 1.59 | 
24 | COc1cccc(Nc2ncc3nc(-c4cn(C)c5ccccc45)c(=O)n(CCC#N)c3n2)c1 |  | 7.91 µM (active)
25 | Cc1ccsc1CNc1ncnc2ccc(-c3ccc4c(c3)OCO4)cc12 | -13.2 | 
26 | Clc1cccc(-c2ccc3ncnc(NCc4cccnc4)c3c2)c1 | -22.8 | 
27 | C[C@@H](O)c1ccc(-c2ccc3ncnc(NCc4cccs4)c3c2)o1 |  | inactive
28 | CCOC(=O)c1ccc(-c2ccc3ncnc(NCCc4cnc[nH]4)c3c2)o1 | -6.21 | 
29 | Cc1nc(CN(C)c2ncnc3ccc(-c4ccc5c(c4)OCO5)cc23)cs1 |  | 28.1 µM (active)
30 | CC(=O)c1ccc(-c2ccc3ncnc(NCc4ccc(C)o4)c3c2)o1 | -5.25 | 
31 | c1coc(-c2ccc3ncnc(NCc4cccs4)c3c2)c1 | -9.79 | 
32 | c1nc(NCC2CCOC2)c2cc(-c3ccc4c(c3)OCO4)ccc2n1 (stereo not given) | 4.83 | 
33 | Cc1csc(CNc2ncnc3ccc(-c4ccoc4)cc23)c1 | -15.6 | 
34 | Fc1cccc(CNc2ncnc3ccc(-c4cccnc4)cc23)c1 | -4.29 | 
35 | Fc1cccc(CNc2ncnc3ccc(-c4ccc5c(c4)OCO5)cc23)c1 | 4.03 | 
36 | c1nc(OCc2cnc[nH]2)c2cc(-c3ccc4c(c3)OCO4)ccc2n1 | 5.34 | 
37 | Cc1cccc(CNc2ncnc3ccc(-c4cccc(Cl)c4)cc23)c1 | -22.3 | 
38 | CC(O)c1ccc(-c2ccc3ncnc(N4CCOCC4)c3c2)o1 (stereo not given) | 0.411 | 
39 | c1nc(NCC2CCCO2)c2ccc(-c3ccc4c(c3)OCO4)cc2n1 (stereo not given) | -17.5 | 
40 | Cc1cccc(CNc2ncnc3ccc(-c4ccccc4Cl)cc23)c1 | -18.8 | 
